Several values for one entry are separate records, joined by “and”; a condition that tells them apart may be missing. Equal values may be shown once. Results filed as inconclusive are left out. Activity calls are given as the source filed them. Unless noted, calls come from the whole dose curve; as a rule, active = well fitted curve in the direction sought with a large enough effect; inconclusive = small, poorly fitted or top-dose-only effect, or another doubt; inactive = no such curve, though single readings can be large; an effect the other way counts as inactive or inconclusive.
Legend:
[1] = AP1 Signaling Pathway (AID 357; active = well fitted curve in either direction with a large enough effect, not every such curve was filed as active;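 note: ME-180 reporter cells stimulated with EGF at its EC50 level; % is set by controls: 0 for no effect and ±100 for the full control effect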); conditions: ME-180 AP-1-bla reporter, EGF-induced, beta-lactamase ratio, 5 h
In short: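 AP-1-bla ME-180 cells, Opti-MEM + 0.5% dialyzed FBS, plated overnight 37 °C. Cpd titration + EC50 EGF, 5 h 37 °C. CCF4 2.5 h RT; ex 405, em 460/530 ratio → %activity, AC50.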

[2] = target: Cytochrome P450 1A2 (Homo sapiens) (UniProt P05177); assay: p450-cyp1a2 (AID 410; calls by dose curve;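 note: -100% = full effect of reference inhibitor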); conditions: recombinant CYP1A2, luciferin-ME demethylation, luminescence; series mostly up to 57 µM
In short: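 20nM CYP1A2 with 100uM Luciferin-ME (at Km) in 100mM KPO4; compound preincubated 10 min, NADPH regeneration added, 60 min at room temperature. Luciferin quantified by luminescence after detection reagent; normalized to 57 uM furafylline.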

[3] = NFAT Signaling Pathway (AID 444; active = well fitted curve in either direction with a large enough effect, not every such curve was filed as active;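 note: carbachol stimulus at about its EC50 of 1 µM final; % is set by controls: 0 for no effect and ±100 for the full control effect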); conditions: Jurkat NFAT-bla M1, carbachol, beta-lactamase ratio, 5 h
In short: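 Jurkat cells with NFAT-driven β-lactamase reporter and co-expressed M1 receptor, stimulated with carbachol (final 1 uM, ~EC50), compound titration, 5 h at 37 °C. CCF4 loaded 1 h at RT; 460/530 nm ratio gave %activity and AC50.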

[4] = Stat Signaling Pathway (AID 446; active = well fitted curve in either direction with a large enough effect, not every such curve was filed as active;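 note: ME-180 cervical cancer cells given 40 pM IL-6 alongside compound; SIE-controlled beta-lactamase reporter measured as 460/530 nm FRET emission ratio; % is set by controls: 0 for no effect and ±100 for the full control effect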); conditions: ME-180 (cervical carcinoma) SIE beta-lactamase reporter, IL-6 stimulated, 5 h
In short: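 IL-6/STAT signaling read in ME-180 cells via an SIE beta-lactamase reporter. Stimulus was 40 pM IL-6 (its AC50) for 5 hrs, so both activation and inhibition register.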

[5] = target: Glucocorticoid receptor (Homo sapiens) (UniProt P04150); assay: GR-GFP Redistribution (AID 450;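 active = compounds whose dose series gives a full or clear partial fitted curve of increased nuclear translocation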; note: potency is the fitted concentration of half-maximal effect); conditions: U2OS GR-GFP nuclear translocation, laser cytometry, 2 h
[6] = target: Glucocorticoid receptor (Homo sapiens) (UniProt P04150); assay: GR-EFC Redistribution (AID 451; calls by dose curve; note: potency is the fitted concentration of half-maximal effect); conditions: CHO-K1 GR-EFC translocation, beta-gal luminescence, 2 h
In short: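 CHO-K1 cells expressing nuclear EA and GR-ED fragments of b-gal; compounds titrated up to 46 uM final, 2 h at 37 C. GR nuclear translocation read as complemented b-gal luminescence after 1 h RT detection.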

[7] = target: Mitogen-activated protein kinase 10 (Mus musculus) (UniProt Q61831); assay: JNK3 AlphaScreen Assay (AID 530; active = well fitted curve in either direction with a large enough effect, not every such curve was filed as active;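 note: kinase came from lysate of stimulated human HepG2 cells; signal reports phosphorylation of biotinylated GST-cJun 1-79 at Ser73 with 10 µM ATP; % is set by controls: 0 for no effect and ±100 for the full control effect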); conditions: JNK3 lysate, c-Jun phosphorylation; series mostly up to 57.1 µM
In short: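 Pre-activated (IL-1β/TNFα) JNK3 in HepG2 lysates phosphorylates biotin-GST-cJun(1-79), 10 uM ATP; anti-phospho-cJun(Ser73) AlphaScreen read at room temperature, pH 7.6 Tris buffer. Compounds pre-incubated 15 min as titrations.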

[8] = target: 3',5'-cyclic-AMP phosphodiesterase 4B (Homo sapiens) (UniProt Q07343); assay: qHTS Assay for Inhibitors of PDE-IV (AID 607; active = well fitted activation curve with a large enough effect in the main read-out, with a control signal flat, not every such curve was filed as active; note: % of control where 0% means no effect); conditions: HEK293 ACTOne CNG channel cells, membrane potential fluorescence; series mostly up to 22.9 µM
In short: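 Live HEK293 cells with a modified cyclic nucleotide-gated (CNG) channel report intracellular cAMP via membrane-potential dye fluorescence (ex 535/em 590 nm). Endogenous PDE-IV was targeted. Compounds were tested at up to 22.9 uM final; RO 20-1724 100 uM served as control.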

[9] = target: Guanine nucleotide-binding protein G(i) subunit alpha-1 (Homo sapiens) (UniProt P63096); assay: qHTS Assay for Inhibitors of RGS12 GoLoco Motif Activity (Green Fluorophore) (AID 879); conditions: Galphai1/FITC-RGS12 GoLoco peptide, fluorescence polarization; series mostly up to 57.1 µM;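 note: 0% = labeled peptide with Gαi1 and full inhibition = labeled peptide alone without protein; negative values mean loss of peptide binding seen as reduced polarization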
In short: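 Fluorescence polarization assay: 50 nM Gαi1 with 10 nM FITC-labeled RGS12 GoLoco peptide in 10 mM Tris pH 7.5, 150 mM NaCl, 0.1 mM GDP, 0.05% NP40, 10 min at room temperature with compound.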

[10] = target: Cytochrome P450 2C9 (Homo sapiens) (UniProt P11712); assay: qHTS Assay for Inhibitors and Substrates of Cytochrome P450 2C9 (AID 883); conditions: recombinant CYP2C9, luciferin-H luminescence, 60 min; series mostly up to 57.1 µM; note: % is set by controls: 0 for no effect and ±100 for the full control effect; nearly all actives have a fitted effect of over 60% in size
In short: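 10nM CYP2C9 + 100uM Luciferin-H (=KM), 25mM KPO4; cpd 10 min 37C; NADPH regen, 60 min 37C; stop/detect with P450 Glo-Buffer 20 min; luminescence. Norm. to 57uM sulphaphenazole as full inhibition.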

[11] = target: Cytochrome P450 3A4 (Homo sapiens) (UniProt P08684); assay: qHTS Assay for Inhibitors and Substrates of Cytochrome P450 3A4 (AID 884); conditions: recombinant CYP3A4, Luciferin-PPXE luminescence; series mostly up to 57.1 µM; note: % is set by controls: 0 for no effect and ±100 for the full control effect; nearly all actives have a fitted effect of over 50% in size
In short: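 20 nM human CYP3A4 with 25 uM Luciferin-PPXE (at KM) in 200 mM KPO4, preincubated 10 min with compound; NADPH regeneration started a 60 min RT reaction. Luciferin detected by luminescence, normalized to 57 uM ketoconazole as full inhibition.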

[12] = target: Cytochrome P450 2D6 (Homo sapiens) (UniProt P10635); assay: qHTS Assay for Inhibitors and Substrates of Cytochrome P450 2D6 (AID 891); conditions: recombinant CYP2D6, luciferin-ME EGE luminescence; series mostly up to 57.1 µM;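 note: luciferin methyl ether substrate demethylated by CYP2D6 with NADPH regeneration; % is set by controls: 0 for no effect and ±100 for the full control effect; nearly all actives have a fitted effect of over 60% in size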
In short: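 Human CYP2D6 (5 nM) with 30 uM Luciferin-ME EGE (at Km) in 100 mM KPO4, compound preincubated 10 min, then NADPH regeneration system for 60 min at room temperature. Luciferin read by luminescence; normalized to 1.43 uM quinidine.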

[13] = target: Cytochrome P450 2C19 (Homo sapiens) (UniProt P33261); assay: qHTS Assay for Inhibitors and Substrates of Cytochrome P450 2C19 (AID 899); conditions: recombinant CYP2C19, luciferin-H EGE luminescence; series mostly up to 57.1 µM; note: % is set by controls: 0 for no effect and ±100 for the full control effect; nearly all actives have a fitted effect of over 60% in size
In short: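 Luminescent read-out of luciferin formed from Luciferin-H EGE (10uM, equal to KM). Enzyme 5nM in 50mM KPO4; compound added, 10 min at 37C, then NADPH regenerating system for 60 min at 37C. Full inhibition defined by 57uM ketoconazole.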

[14] = Confirmation and Secondary Assay for Modulators of Hemoglobin Beta Chain Splicing at IVS2 654 locus (AID 910); conditions: HeLa EGFP-654 splicing reporter, GFP fluorescence, 48 h; series mostly up to 46.1 µM;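 note: HeLa cells stably carrying EGFP split by mutant beta-globin IVS2-654 intron; % of control where 0% means no effect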
In short: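 HeLa cells stably expressing EGFP interrupted by β-globin IVS2-654 intron, seeded overnight in Opti-MEM/2% FCS, then treated 2 days at 37 °C. Restored splicing read as total peak GFP intensity per well by laser scanning cytometry (488 nm excitation, 500–520 nm emission); 500 nM antisense PNA as control.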

[15] = qHTS Assay for Identification of Small Molecule Agonists for Thrombopoietin (TPO) Signaling Pathway (AID 917); conditions: TPO signaling pathway reporter cells, agonist qHTS, stimulated with TPO at its EC50; series mostly up to 38.5 µM; note: % is set by controls: 0 for no effect and ±100 for the full control effect
In short: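 Murine Ba/F3 cells stably expressing human TPO receptor and a Glycoprotein IIb promoter–luciferase reporter were IL-3-starved overnight, then treated with compounds plus TPO (26 pM final, its EC50) for 24 hrs at 37 C; luminescence was read.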

[16] = Confirmation and Secondary Assay for Modulators of Hemoglobin Beta Chain Splicing at IVS2 705 locus (AID 930); conditions: HeLa EGFP-705 splicing reporter, GFP fluorescence, 48 h; series mostly up to 46.1 µM;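 note: HeLa cells stably expressing the EGFP-705 splicing reporter; GFP fluorescence per well restored by corrected splicing of the IVS2-705 intron in EGFP; % of control where 0% means no effect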
In short: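 HeLa IVS2-705 EGFP reporter cells, 500/well, compound 2 d at 37C; correct splicing yields fluorescent EGFP. Control: 500 nM antisense PNA. Read-out: total peak GFP intensity.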

[17] = target: Muscarinic acetylcholine receptor M1 (Rattus norvegicus) (UniProt P08482); assay: qHTS Assay for Antagonists of Acetylcholine Muscarinic M1 Receptor: Kinetic Measurement of Intracellular Calcium Response (AID 943); conditions: M1-expressing cells, kinetic intracellular calcium fluorescence; series mostly up to 35.3 µM; note: nearly all actives have a fitted effect of over 75% in size
In short: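 CHO cells expressing rat M1 receptor, Fluo-4 loaded, preincubated 10 min with compound, then stimulated with EC80 carbachol (100 nM final). Kinetic calcium fluorescence over 4 min; response taken as peak over basal signal.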

[18] = target: Muscarinic acetylcholine receptor M1 (Rattus norvegicus) (UniProt P08482); assay: qHTS Assay for Antagonists of Acetylcholine Muscarinic M1 Receptor: Measurement of IP-One Response (AID 944); conditions: CHO-M1 cells, IP-One HTRF, antagonist mode; series mostly up to 46.1 µM; note: nearly all actives have a fitted effect of over 75% in size
In short: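 CHO cells stably expressing rat M1, pretreated 10 min with compound, then stimulated 30 min with carbachol at EC80 (200 nM) in LiCl-containing buffer pH 7.4; IP1 accumulation read by HTRF competition (665/620 nm).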

[19] = target: Pyruvate kinase (Leishmania mexicana) (UniProt Q27686); assay: qHTS Validation Assay for Inhibitors of Leishmania Mexicana Pyruvate Kinase (AID 945);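 note: 0% = DMSO only neutral control wells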; conditions: purified L. mexicana pyruvate kinase, enzyme activity, E451W mutant enzyme; series mostly up to 57.5 µM
In short: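 Eight-point qHTS titrations; enzyme 0.2 nM LmPYK (E451W mutant); substrates 0.5 mM PEP, 0.1 mM ADP; 7 mM MgCl2; 1 h room temperature; PKLight luminescence normalized to neutral control.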

[20] = target: Pyruvate kinase PKM (Homo sapiens) (UniProt P14618); assay: qHTS Assay for Activators of Human Muscle Pyruvate Kinase (AID 954; active = well fitted curve in the direction sought with a large enough effect, not every such curve was filed as active;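 note: 0% = uninhibited enzyme and -100% = no enzyme or full thiadiazolimine inhibition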); conditions: purified human muscle pyruvate kinase, luciferase-coupled luminescence, 1 h; series mostly up to 57.5 µM
In short: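 Enzyme was run at intermediate activity so both inhibitors and activators could be detected. ATP formed from ADP and PEP by 0.1 nM human PKM2 during a 1 h room-temperature incubation was quantified by coupled luciferase luminescence.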

[21] = target: Alpha-galactosidase A (Homo sapiens) (UniProt P06280); assay: Counterscreen for Glucocerebrosidase Inhibitors: qHTS Assay for Human alpha-Galactosidase at pH 4.5 (AID 992); conditions: purified enzyme, fluorogenic substrate; series mostly up to 76.9 µM; note: 0% is about no effect
In short: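 Read-out is 4-methylumbelliferone fluorescence (365 nm excitation, 440 nm emission) after a pH 10 NaOH/glycine stop. Reactions held 2 nM enzyme and 80 uM substrate at pH 4.5 for 20 min at room temperature.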

[22] = qHTS Assay for Lipid Storage Modulators (AID 1519; calls by dose curve); conditions: Drosophila S3 cells, BODIPY lipid droplet/cell ratio, laser cytometry, cells loaded with oleic acid
In short: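 Cells seeded at 5,000 per well were treated with compounds over a concentration series and loaded with oleic acid (400 uM, as added). Lipid droplet fluorescence (488 nm excitation, 500-530 nm channel) was read by laser-scanning cytometry and normalized to 20 uM Triacsin C.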

[23] = target: Ubiquitin carboxyl-terminal hydrolase 1 (Homo sapiens) (UniProt O94782); assay: Inhibitors of USP1/UAF1: Pilot qHTS (AID 504865); conditions: purified USP1/UAF1, Ub-rhodamine cleavage fluorescence; series mostly up to 114 µM;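 note: rhodamine fluorescence freed from ubiquitin-rhodamine substrate followed over time; top concentration of the series differs between compounds; % is set by controls: 0 for no effect and ±100 for the full control effect; nearly all actives have a fitted effect of over 35% in size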
In short: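 USP1/UAF1 complex (1nM) preincubated with compound 15 min at room temperature, then Ub-Rho substrate (150nM final) added. Fluorescence read kinetically at 480/540 nm, 6 reads every 60 seconds. Buffer: 50mM HEPES pH 7.8, 0.5mM EDTA, 0.1 mg/ml BSA, 1mM TCEP, 0.01% Tween-20.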

[24] = target: DNA dC->dU-editing enzyme APOBEC-3G (Homo sapiens) (UniProt Q9HC16); assay: qHTS for inhibitors of Vif-A3G interactions: Validation (AID 588379); conditions: Vif-A3G protein interaction assay; series mostly up to 46.1 µM; note: 0% is about no effect
In short: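 HeLa cells stably expressing Vif and A3G-eYFP, 700 cells/well, incubated overnight at 37 deg C, then exposed to compound overnight at 37 deg C. Inhibition of Vif-mediated degradation read as increased yellow fluorescence (Ex 488/Em 500-530) by laser-scanning cytometry.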

[25] = tested on: Zika virus NS2B-NS3 protease; assay: Primary screen GU AMC qHTS for Zika virus inhibitors (AID 1347154); conditions: Zika NS2B-NS3 unlinked protease, AMC fluorogenic substrate; series mostly up to 54.1 µM;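 note: 0% = no-inhibitor control and -100% = no-enzyme control; nearly all actives have a fitted effect of over 70% in size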
In short: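 Unlinked Zika NS2B hydrophilic domain–NS3 protease complex at 25 nM in 10 mM Tris-HCl pH 8.0, 0.01% Tween 20, with an AMC peptide substrate. Fluorescence change (340/450 nm) over 15 min at room temperature, normalized to controls, fitted to 4-parameter Hill.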

[26] = Primary qHTS for small molecule stabilizers of the endoplasmic reticulum resident proteome: Secreted ER Calcium Modulated Protein (SERCaMP) assay (AID 1508630); conditions: SH-SY5Y GLuc-SERCaMP (Gaussia luciferase released on ER calcium loss) secretion, thapsigargin, luminescence; series mostly up to 38.4 µM; note: % is set by controls: 0 for no effect and ±100 for the full control effect
In short: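 GLuc-SERCaMP-expressing SH-SY5Y cells, pretreated 16 h with compound, are challenged with thapsigargin to empty ER calcium stores; after 4 h, coelenterazine is added directly to the medium and luminescence is imaged.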

Chain of Cytochrome P450 1A2 (Homo sapiens) (P05177 whole entry, looked up): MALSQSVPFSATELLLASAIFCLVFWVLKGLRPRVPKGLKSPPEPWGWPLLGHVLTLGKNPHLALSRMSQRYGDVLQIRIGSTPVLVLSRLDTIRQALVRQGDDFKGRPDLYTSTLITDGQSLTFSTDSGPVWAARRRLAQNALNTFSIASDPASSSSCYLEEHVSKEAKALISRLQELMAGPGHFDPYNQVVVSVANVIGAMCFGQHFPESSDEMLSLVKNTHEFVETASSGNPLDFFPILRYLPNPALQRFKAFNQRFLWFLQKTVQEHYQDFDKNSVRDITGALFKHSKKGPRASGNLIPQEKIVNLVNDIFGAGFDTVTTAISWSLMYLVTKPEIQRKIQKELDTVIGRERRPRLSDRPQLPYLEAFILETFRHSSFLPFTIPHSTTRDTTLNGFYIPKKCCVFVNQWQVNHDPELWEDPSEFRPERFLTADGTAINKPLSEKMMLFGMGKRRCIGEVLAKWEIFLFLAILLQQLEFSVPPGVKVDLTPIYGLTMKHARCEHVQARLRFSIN
Chain of Glucocorticoid receptor (Homo sapiens) (P04150 whole entry, looked up, the tested form may be a part): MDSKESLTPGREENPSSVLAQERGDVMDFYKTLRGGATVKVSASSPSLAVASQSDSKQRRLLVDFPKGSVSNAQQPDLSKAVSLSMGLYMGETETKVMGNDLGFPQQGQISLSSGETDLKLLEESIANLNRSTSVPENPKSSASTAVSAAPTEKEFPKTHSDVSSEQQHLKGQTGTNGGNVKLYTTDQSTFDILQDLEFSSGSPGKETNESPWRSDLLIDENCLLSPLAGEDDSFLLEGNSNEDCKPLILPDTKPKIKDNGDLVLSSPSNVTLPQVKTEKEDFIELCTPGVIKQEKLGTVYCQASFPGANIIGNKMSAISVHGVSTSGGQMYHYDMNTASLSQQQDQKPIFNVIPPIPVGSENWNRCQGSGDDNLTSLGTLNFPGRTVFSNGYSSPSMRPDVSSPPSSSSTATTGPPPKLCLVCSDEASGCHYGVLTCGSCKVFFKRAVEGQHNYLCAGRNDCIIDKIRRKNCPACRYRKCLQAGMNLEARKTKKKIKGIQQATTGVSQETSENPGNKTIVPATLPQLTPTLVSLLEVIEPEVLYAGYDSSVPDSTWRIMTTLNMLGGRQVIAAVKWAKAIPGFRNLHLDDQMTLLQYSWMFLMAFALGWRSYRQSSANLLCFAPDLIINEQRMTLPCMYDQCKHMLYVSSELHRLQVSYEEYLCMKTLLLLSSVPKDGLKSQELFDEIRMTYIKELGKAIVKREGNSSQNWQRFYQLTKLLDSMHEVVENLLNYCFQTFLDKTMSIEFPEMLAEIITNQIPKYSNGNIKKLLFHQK
Chain of Muscarinic acetylcholine receptor M1 (Rattus norvegicus) (P08482 whole entry, looked up): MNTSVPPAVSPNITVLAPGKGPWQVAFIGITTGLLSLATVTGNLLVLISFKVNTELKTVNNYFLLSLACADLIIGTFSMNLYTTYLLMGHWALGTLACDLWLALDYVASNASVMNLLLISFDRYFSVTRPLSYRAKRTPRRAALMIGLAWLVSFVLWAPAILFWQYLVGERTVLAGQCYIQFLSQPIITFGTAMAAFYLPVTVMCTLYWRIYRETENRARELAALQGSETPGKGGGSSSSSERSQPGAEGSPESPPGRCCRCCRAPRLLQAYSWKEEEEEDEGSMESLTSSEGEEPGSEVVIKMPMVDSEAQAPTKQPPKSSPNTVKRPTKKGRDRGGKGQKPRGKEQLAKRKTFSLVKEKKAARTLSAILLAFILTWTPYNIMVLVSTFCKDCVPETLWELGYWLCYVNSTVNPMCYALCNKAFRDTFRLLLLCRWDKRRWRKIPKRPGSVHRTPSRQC
Chain of 3',5'-cyclic-AMP phosphodiesterase 4B (Homo sapiens) (Q07343 whole entry, looked up): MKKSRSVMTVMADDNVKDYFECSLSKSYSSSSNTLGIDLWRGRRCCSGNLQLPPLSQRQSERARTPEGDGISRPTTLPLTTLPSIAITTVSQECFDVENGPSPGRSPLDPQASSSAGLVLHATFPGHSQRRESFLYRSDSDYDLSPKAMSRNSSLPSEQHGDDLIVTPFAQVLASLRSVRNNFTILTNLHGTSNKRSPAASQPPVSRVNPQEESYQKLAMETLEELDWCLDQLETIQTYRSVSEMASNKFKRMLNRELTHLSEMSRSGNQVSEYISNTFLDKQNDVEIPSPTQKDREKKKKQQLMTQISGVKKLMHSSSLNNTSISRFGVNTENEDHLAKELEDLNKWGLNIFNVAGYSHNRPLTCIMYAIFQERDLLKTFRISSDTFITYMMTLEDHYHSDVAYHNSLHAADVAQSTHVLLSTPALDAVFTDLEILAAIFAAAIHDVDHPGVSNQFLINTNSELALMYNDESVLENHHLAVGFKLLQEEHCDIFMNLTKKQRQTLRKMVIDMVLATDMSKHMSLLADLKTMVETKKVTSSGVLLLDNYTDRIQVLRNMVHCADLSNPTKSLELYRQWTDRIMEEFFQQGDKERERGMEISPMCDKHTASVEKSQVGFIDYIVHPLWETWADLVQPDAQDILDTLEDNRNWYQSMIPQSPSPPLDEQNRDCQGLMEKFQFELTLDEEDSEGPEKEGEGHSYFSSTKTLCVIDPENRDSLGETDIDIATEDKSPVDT
Chain of Ubiquitin carboxyl-terminal hydrolase 1 (Homo sapiens) (O94782 whole entry, looked up): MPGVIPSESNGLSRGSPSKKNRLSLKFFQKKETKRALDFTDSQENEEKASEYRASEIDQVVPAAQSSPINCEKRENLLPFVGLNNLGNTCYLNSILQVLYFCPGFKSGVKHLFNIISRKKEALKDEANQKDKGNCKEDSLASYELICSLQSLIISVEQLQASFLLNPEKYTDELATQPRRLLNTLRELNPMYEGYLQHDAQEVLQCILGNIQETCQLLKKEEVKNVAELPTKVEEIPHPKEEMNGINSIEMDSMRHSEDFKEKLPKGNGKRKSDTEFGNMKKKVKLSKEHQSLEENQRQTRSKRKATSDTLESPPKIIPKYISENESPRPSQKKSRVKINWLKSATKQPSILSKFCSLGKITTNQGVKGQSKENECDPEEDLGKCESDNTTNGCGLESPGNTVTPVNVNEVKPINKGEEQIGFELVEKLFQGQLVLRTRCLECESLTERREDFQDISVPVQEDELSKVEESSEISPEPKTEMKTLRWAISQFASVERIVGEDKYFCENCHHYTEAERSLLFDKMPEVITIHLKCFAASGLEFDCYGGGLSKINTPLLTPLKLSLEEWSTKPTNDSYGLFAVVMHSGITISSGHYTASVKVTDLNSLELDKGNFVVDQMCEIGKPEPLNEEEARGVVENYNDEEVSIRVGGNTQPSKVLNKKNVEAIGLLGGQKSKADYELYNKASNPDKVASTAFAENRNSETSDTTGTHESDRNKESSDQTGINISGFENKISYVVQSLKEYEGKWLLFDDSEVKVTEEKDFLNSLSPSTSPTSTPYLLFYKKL
Chain of DNA dC->dU-editing enzyme APOBEC-3G (Homo sapiens) (Q9HC16 whole entry, looked up): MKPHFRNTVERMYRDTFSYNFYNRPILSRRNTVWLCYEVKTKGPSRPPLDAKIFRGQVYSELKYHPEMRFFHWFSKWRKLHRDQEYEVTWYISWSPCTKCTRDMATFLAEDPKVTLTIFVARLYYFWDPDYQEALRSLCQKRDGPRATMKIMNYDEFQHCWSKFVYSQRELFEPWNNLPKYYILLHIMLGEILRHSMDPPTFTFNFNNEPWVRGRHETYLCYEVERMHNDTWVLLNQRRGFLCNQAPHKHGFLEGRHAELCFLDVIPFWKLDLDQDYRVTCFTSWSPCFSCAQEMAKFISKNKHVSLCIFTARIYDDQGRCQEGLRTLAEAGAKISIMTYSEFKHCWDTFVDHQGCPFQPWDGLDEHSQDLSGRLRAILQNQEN
Chain of Alpha-galactosidase A (Homo sapiens) (P06280 whole entry, looked up): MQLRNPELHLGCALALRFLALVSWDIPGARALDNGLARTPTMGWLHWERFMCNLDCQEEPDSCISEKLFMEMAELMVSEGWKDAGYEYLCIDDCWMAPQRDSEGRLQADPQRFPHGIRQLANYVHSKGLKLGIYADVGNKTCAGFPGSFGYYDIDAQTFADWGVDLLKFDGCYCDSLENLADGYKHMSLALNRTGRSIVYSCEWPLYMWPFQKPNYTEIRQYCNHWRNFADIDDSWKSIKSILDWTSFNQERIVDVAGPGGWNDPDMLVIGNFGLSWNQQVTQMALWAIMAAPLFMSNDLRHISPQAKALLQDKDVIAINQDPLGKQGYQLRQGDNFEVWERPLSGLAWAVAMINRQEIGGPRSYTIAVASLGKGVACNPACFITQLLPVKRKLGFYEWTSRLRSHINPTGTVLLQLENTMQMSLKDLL
Chain of Cytochrome P450 2C9 (Homo sapiens) (P11712 whole entry, looked up): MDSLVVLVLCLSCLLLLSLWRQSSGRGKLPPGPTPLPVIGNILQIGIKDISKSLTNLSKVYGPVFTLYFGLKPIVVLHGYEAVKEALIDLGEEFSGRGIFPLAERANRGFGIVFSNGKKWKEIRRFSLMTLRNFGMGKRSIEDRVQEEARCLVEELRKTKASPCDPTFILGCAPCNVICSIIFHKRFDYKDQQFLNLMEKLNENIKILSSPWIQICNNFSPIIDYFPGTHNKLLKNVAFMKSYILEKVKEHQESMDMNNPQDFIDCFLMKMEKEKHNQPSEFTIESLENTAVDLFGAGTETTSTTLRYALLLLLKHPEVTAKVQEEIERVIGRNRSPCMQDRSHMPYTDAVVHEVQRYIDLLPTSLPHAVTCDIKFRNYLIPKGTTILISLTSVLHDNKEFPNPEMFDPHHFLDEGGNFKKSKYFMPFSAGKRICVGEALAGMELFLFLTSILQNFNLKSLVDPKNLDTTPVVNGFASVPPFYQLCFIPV
Chain of Guanine nucleotide-binding protein G(i) subunit alpha-1 (Homo sapiens) (P63096 whole entry, looked up): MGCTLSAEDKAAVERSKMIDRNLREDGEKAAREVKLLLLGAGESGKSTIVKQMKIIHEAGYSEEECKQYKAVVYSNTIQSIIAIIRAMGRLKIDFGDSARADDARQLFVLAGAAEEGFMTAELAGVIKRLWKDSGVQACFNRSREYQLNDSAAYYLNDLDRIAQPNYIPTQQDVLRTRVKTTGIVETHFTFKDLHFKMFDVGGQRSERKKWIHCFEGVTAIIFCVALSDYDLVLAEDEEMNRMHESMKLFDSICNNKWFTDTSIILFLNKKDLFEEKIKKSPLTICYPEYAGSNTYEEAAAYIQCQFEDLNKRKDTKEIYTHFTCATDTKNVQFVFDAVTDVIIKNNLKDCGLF

C=C[C@H](N)CCC(=O)O
1.97% and -5.49%: max response ([22]; measured here: lipid channel max response)
3.82% and -3.83%: max response ([22]; measured here: cell count channel max response)
inactive: activity change, negative = inhibition ([1]; at 17.2 µM (top of the series)) -1.55% | activity change, negative = inhibition ([1]; at 38 µM (top of the series)) 6.29% | Potency [2] | activity change, negative = inhibition ([3]; at 17.2 µM (top of the series)) -1.05% | activity change, negative = inhibition ([3]; at 38 µM (top of the series)) 2.77% | activity, negative = inhibition ([4]; at 17.2 µM (top of the series)) -1.55% | activity, negative = inhibition ([4]; at 38 µM (top of the series)) -14.6% | Potency [5] > 46 µM and > 20.6 µM | Potency [6] > 46 µM and > 20.6 µM | Potency [7] | Potency [8] | outcome [9] | Potency [10] | Potency [11] | Potency [12] | Potency [13] | outcome [14] | Potency [15] | outcome [16] | Potency [17] | Potency [18] | Potency [19] | outcome [20] | outcome [21] | activity change, negative = inhibition ([22]; at 25.7 µM (top of the series)) -2.99% | activity change, negative = inhibition ([22]; at 57.5 µM (top of the series)) -0.953% | Potency [23] | Potency [24] | Potency [25] | Potency [26]
